# Screens from PubChem.
# D1 potentiator = enhances dopamine response at the human D1 receptor | HEK293 TREx D1 cells, calcium flux, dopamine EC20 potentiation | potentiation, % at 10 µM | P21728 | hit rate 0.036% among 360,000; in the data active means potentiation above about 30%; further: 0% is about no effect
# TRPV1 PAM = potentiators of human vanilloid receptor 1 (TRPV1); hit rate 0.02% among 320,000; Q8NER1; potentiation, % at 8.33 µM; AID 540277; TRPV1-expressing cells, Fluo-8 calcium influx, capsaicin EC20 potentiation; in the data active means potentiation above about 80%; inconclusive means between about 30% and that limit; further: 0% is about no effect
# Target sequence (Q8NER1 whole entry, looked up): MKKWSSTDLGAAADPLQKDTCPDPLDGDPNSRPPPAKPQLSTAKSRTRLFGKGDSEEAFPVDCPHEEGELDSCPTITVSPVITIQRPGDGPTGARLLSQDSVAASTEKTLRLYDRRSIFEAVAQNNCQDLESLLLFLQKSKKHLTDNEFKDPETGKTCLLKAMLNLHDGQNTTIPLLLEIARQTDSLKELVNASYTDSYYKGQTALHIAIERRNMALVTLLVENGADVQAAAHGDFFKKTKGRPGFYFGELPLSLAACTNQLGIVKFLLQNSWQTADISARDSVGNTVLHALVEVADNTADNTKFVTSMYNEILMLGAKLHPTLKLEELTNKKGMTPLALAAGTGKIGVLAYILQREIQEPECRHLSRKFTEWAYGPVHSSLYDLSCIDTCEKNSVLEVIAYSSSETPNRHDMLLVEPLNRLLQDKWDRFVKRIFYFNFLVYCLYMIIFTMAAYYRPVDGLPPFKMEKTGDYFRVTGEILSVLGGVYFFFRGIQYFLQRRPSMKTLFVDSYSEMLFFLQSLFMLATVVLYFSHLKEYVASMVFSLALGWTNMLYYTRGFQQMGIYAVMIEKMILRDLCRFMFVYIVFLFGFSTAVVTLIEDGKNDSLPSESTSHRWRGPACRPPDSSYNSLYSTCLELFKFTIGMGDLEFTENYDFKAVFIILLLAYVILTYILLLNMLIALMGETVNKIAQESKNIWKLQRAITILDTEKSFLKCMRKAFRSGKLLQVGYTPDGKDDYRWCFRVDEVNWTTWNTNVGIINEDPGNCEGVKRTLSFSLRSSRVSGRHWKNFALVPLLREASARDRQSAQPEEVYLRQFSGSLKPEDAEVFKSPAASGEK
#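 Fluo-8 calcium influx in TRPV1-expressing cells, kinetic read (ex 480/em 520 nm). Compound added and read 3 min for agonist activity, followed by capsaicin at EC20 final and 2 min further read for enhancement.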
# D1 agonist = activates the human D1 dopamine receptor; hit rate 1% among 360,000; HEK293 T-REx D1 cells, calcium flux, agonist mode; P21728; activation, % at 2 µM; in the data active means activation above about 30%; further: 0% is about no effect
#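 Agonism was scored from calcium flux recorded over 180 s (1 read/s) after pintool compound addition, following a 10-cycle baseline. Cells were inducible force-coupled HEK293 TREx D1, plated overnight at 30 C and loaded with no-wash calcium dye.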
# TRPV1 ag = agonists of human vanilloid receptor 1 (TRPV1) | activation, % at 8.33 µM | hit rate 0.19% among 320,000 | Q8NER1 | TRPV1-expressing cells, Fluo-8 calcium influx, agonist mode; in the data active means activation above about 80%; inconclusive means between about 30% and that limit; further: 0% is about no effect
#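 TRPV1-expressing cells were cultured overnight at 35.5C and loaded with Fluo-8 calcium dye for 40 to 90 min at room temperature. After a 10 s baseline, compound was added and calcium influx was read kinetically for 3 min (ex 480/em 520 nm).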
# D1 antagonist = human D1 dopamine receptor antagonism. P21728. HEK293 TREx D1 cells, calcium flux, dopamine EC80; active compounds read low. activity change, negative = inhibition, % at 10 µM. hit rate 3.2% among 360,000. AID 504652; in the data active means activity change below about -30%; further: on the % scale 0 is the no-effect control and ±100 the full control effect
#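 HEK293 T-REx cells expressing inducible, force-coupled D1 receptor; no-wash Ca dye, 30–90 min RT. Cmpd → 180 s read at 1 Hz → EC80 DA → 180 s read.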
# * hit, by the source's call; u = inconclusive; x = not tested or not shown; ! = not confirmed by another sample. This is a sample that favours compounds with a hit; in the whole collection about 4.2% have one here.
SMILES,D1 potentiator,TRPV1 PAM,D1 agonist,TRPV1 ag,D1 antagonist
O=[N+]([O-])c1ccc(CS(=O)(=O)N2CCN(c3ccccc3)CC2)cc1,x,1,9,1,-30*
CSCCC(NC(=O)c1ccco1)C(=O)Nc1ccc(C)cn1 (stereo not given),-19,8,0,-1,-35*
COc1ccc(/C(C)=N/NC2=NCCN2)cc1Cl,-9,6,2,1,-93*
CCOc1ccc(-n2ccnc2SCC(=O)Nc2cc(C)ccc2C)cc1,-7,x,-1,x,-46*
O=C(Cc1ccccc1)NNc1ccc2ccccc2c1,10,13,1,-3,-49*
CCCN(CCC)CCNC(=O)C1CCCN(S(=O)(=O)c2cccc3nsnc23)C1 (stereo not given),4,x,-2,x,19
O=C(CCCc1ccccc1)Nc1ccnn1C1CCN(Cc2ccccc2)CC1,-4,3,34*,-1,-4
O=C(O)c1ccc(N/N=C/C=C/c2ccc([N+](=O)[O-])o2)cc1,1,17,56*,11,-5
CN(C)CCN(Cc1ccccc1)c1ccccn1,-5,1,4,2,-31*!
COC(=O)C1=NN(C(=O)c2ccc(Cl)cc2)C(O)(c2ccccc2)C1 (stereo not given),-4,4,30*,10,3
Cc1ccc(C)c(CSc2cn(CC(=O)N3CCCC3)c3ccccc23)c1,-7,x,2,x,-8
CCn1nc(C)cc1C(=O)N1CCCC(C(=O)c2ccc(Oc3ccccc3)cc2)C1 (stereo not given),-1,-10,5,11,-35*
CCc1nc2ccc(C(=O)NCc3ccc(OC)c(OC)c3)cc2nc1CC,-2,x,-1,x,3
COc1ccc2c(C)c(CCC(=O)NCCc3ccc(OC)c(OC)c3)c(=O)oc2c1,0,x,-1,x,-13
COc1ccc(CCNC(=O)c2ccc(Cl)c(S(=O)(=O)N3CCCCCC3)c2)cc1,-3,-8,12,10,4
Cc1ccc(NS(=O)(=O)c2ccc3[nH]c(=O)oc3c2)cc1Cl,-8,1,1,6,-2
CCC(=O)Nc1ccccc1-c1nc2ccccc2n(CC(=O)Nc2ccccc2OC)c1=O,0,x,0,x,3
CCOC(=O)c1c(-c2ccccc2)c2cc(OC)ccc2n1CCCN(C)C,-6,-31,31*,30,-3
CC(C)NC(=O)Nc1cccc(Cl)c1,3,-30,2,u,-40*
Cc1onc(-c2c(F)cccc2Cl)c1C(=O)c1ccc(F)cc1,0,-23,8,u,-55*
Cc1cc(-c2ccccc2)[nH]c(=O)c1C#N,-4,7,1,-1,3
COc1ccc2c(c1)[nH]c1c(=O)n(CCCN3CCOCC3)cnc12,-6,1,1,-1,-31*
Cc1cc(/C=N/NC(N)=S)c(C)n1-c1cccc(Cl)c1,-3,-1,13,-3,-2
Cc1cccc(C)c1NC(=S)NCCc1ccc(O)c(O)c1,-15,-10,5,6,-48*
COC(=O)COc1ccc(S(=O)(=O)Nc2ccc3c(c2)OCO3)cc1,-10,-11,12,-3,-17
SMILES,D1 potentiator,TRPV1 PAM,D1 agonist,TRPV1 ag,D1 antagonist
Cc1ccc(C)c(OCCCNCc2ccccc2)c1,4,-2,20,-1,-1
COc1ccc(-c2noc(-c3ccc(NC4CCCCC4)c([N+](=O)[O-])c3)n2)cc1,6,x,1,x,1
Nc1c(-c2ccc(Cl)cc2)nnn1-c1ccccc1,-7,-22,-1,u,-50*
O=C(NCc1ccccc1)c1ccc2oc(=O)n(Cc3ccccc3)c2c1,-1,x,1,x,10
COc1cc(CSc2nnnn2-c2ccc(C)cc2)cc(OC)c1OC,0,19,39*,-6,-7
CC(=O)OCc1c(-c2ccccc2)c2cc([N+](=O)[O-])ccc2n1C,-5,-12,4,6,-47*
O=C(CSc1nc(-c2ccccc2)cc(=O)[nH]1)Nc1ccccc1,0,28,11,-3,3
Cc1csc2ncc(C(=O)NCc3ccc4c(c3)OCO4)c(=O)n12,-6,1,4,0,3
O=C(Nc1ccc(N2CCCCC2)c(Cl)c1)c1ccc(N2CCOCC2)c([N+](=O)[O-])c1,-8,-4,1,u,-48*
CCOC(=O)c1ccccc1NC(=O)Cn1ncc2c([nH]c3ccccc32)c1=O,9,x,5,x,13
Cc1ccc(N(CC(=O)Nc2ccc(Br)cc2)S(=O)(=O)c2cccs2)cc1,2,x,5,x,-5
